Measured values: PubChem BioAssay AID707 (Columbia University Molecular Screening Center, 2007)
Out of some 91,000 compounds screened, about 310 (0.34%) were called active. Rule as the data show it: active = inhibition above about 80%; inactive = the rest. What follows is part of a selection rich in actives, with near analogues and random picks from the rest.

target: Bifunctional epoxide hydrolase 2 (Homo sapiens) (UniProt P34913); assay: sEH enzyme activity blockers – biochemical, human sEH, primary screen (AID 707); conditions: recombinant human sEH enzymatic activity assay; at 2 µM; active compounds read high
Sequence (P34913 whole entry, looked up): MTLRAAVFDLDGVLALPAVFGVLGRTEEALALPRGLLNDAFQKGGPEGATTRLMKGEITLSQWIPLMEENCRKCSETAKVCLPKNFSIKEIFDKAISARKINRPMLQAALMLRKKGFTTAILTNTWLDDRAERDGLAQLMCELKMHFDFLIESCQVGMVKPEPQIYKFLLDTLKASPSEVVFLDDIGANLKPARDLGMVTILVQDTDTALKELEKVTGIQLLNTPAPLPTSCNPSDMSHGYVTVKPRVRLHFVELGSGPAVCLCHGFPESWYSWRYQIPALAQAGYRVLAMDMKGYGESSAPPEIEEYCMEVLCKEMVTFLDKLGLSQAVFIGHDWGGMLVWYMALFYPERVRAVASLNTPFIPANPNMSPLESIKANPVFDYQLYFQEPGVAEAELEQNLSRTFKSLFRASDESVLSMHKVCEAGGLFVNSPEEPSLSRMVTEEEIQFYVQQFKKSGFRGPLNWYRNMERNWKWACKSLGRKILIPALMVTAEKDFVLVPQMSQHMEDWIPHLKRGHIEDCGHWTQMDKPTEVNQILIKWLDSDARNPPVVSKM

With `Cc1[nH]nc(-c2ccc(OCc3cnn(-c4ccccc4)c3)cc2O)c1Oc1ccc(Cl)cc1` as the molecule, how does the inhibition read?
The inhibition was 11.4% (inactive).

With `O=C(CCNS(=O)(=O)c1ccccc1C(F)(F)F)NCc1ccc2c(c1)OCO2` as the molecule, how does the inhibition read?
The inhibition was -4.3% (inactive).

For `O=C(ON=C1CCN(S(=O)(=O)c2ccccc2)CC1)c1ccc(Cl)cc1`, which inhibition is on record?
The inhibition was 2.3% (inactive).

With `COc1ccc(C(=O)NC(=S)Nc2ccccc2N2CCN(S(C)(=O)=O)CC2)cc1OC` as the molecule, how does the inhibition read?
Its inhibition is 12.4% (inactive).

For `COc1ccccc1NC(=O)[C@H](COCc1ccccc1)NC(=O)OC(C)(C)C`, which inhibition is on record?
The inhibition was -8.8% (inactive).

Which inhibition does the source give for `COc1ccc(C(=O)Nc2ccccc2C(=O)N/N=C/c2ccccc2OC)cc1` here?
Its inhibition is 4.7% (inactive).

With `O=[N+]([O-])c1ccccc1NCc1ccc(Cl)cc1` as the molecule, how does the inhibition read?
The inhibition was -1% (inactive).

With `Cc1cc(/C=C2/SC(=O)N(CC(=O)OC(C)C)C2=O)c(C)n1C` as the molecule, how does the inhibition read?
The inhibition was -9.2% (inactive).

For `Cc1cc([N+](=O)[O-])c(N2CCC[C@@H]2C(=O)O)c([N+](=O)[O-])c1`, which inhibition is on record?
The inhibition was 3.1% (inactive).

Which inhibition does the source give for `Cc1ccccc1OC/C(O)=C(\C#N)c1nc2ccccc2[nH]1` here?
Its inhibition is -13.4% (inactive).

With `O=C(CNC(=O)OCc1ccccc1)Oc1cc2oc(=O)cc(-c3ccccc3)c2cc1Cl` as the molecule, how does the inhibition read?
Its inhibition is -5.2% (inactive).

`CNS(=O)(=O)c1cnccc1N1CCN(c2cccc(C)c2)CC1` was tested. Which inhibition did it give?
Its inhibition is 13.4% (inactive).

`COc1ccc(NC(=O)Nc2ccc3nsnc3c2)cc1` was tested. Which inhibition did it give?
Its inhibition is 75.6% (inactive).

How did the inhibition turn out when `COc1cc(C(=O)N2CCN(C/C=C/c3ccccc3)CC2)cc(OC)c1C` was run?
The inhibition was -12.7% (inactive).

For `O=C(/C=C\NCC(=O)c1ccccc1)c1ccccc1`, which inhibition is on record?
The inhibition was 2.3% (inactive).

`COc1cc(C2C(C(=O)OCCC#N)=C(C)NC3=C2S(=O)(=O)c2ccccc23)cc(OC)c1OC` (stereo not given) was tested. Which inhibition did it give?
The inhibition was 8.9% (inactive).

`C/C(=N\NS(=O)(=O)c1cccc([N+](=O)[O-])c1)c1cc2ccccc2o1` was tested. Which inhibition did it give?
Its inhibition is 7.3% (inactive).

`O=C(NCCSCc1ccccc1)c1ccc(Cl)c(S(=O)(=O)N2CCOCC2)c1` was tested. Which inhibition did it give?
The inhibition was 78.5% (inactive).

How did the inhibition turn out when `COc1cccc(NC(=O)C2c3cc(OC)c(OC)cc3C(=O)N(C)C2c2cccnc2)c1` (stereo not given) was run?
Its inhibition is -8.1% (inactive).

Which inhibition does the source give for `COc1cc(C(=O)NC(=S)NCc2ccco2)cc(OC)c1OC` here?
Its inhibition is 12% (inactive).

For `O=C(Cc1cccc2ccccc12)Nc1ccc2oc(-c3ccccc3)nc2c1`, which inhibition is on record?
Its inhibition is 50% (inactive).

Which inhibition does the source give for `O=C(O)c1ccccc1NC(=S)NC(NC(=O)c1ccccc1[N+](=O)[O-])C(Cl)(Cl)Cl` (stereo not given) here?
The inhibition was 7.4% (inactive).

`O=Cc1c(N2CCN(c3cccc(Cl)c3)CC2)nc2ccccn2c1=O` was tested. Which inhibition did it give?
The inhibition was 1.4% (inactive).

Which inhibition does the source give for `Cc1onc(-c2c(Cl)cccc2Cl)c1C(=O)c1c[nH]c(C(=O)NC2CC2)c1` here?
The inhibition was 2% (inactive).

How did the inhibition turn out when `O=C(c1ccc(F)cc1)c1c[nH]c(C(=O)NCc2cccnc2)c1` was run?
Its inhibition is -11.2% (inactive).

How did the inhibition turn out when `CC1Cc2ccccc2N1CC(=O)Nc1ccc2c(c1)OC(F)(F)O2` (stereo not given) was run?
The inhibition was 49.2% (inactive).

With `Cc1ccc(NC(=S)N/N=C2/CCCc3c(C)cc(C)cc32)cc1` as the molecule, how does the inhibition read?
The inhibition was -9.1% (inactive).

With `COc1cccc(-c2nnc(SCCOc3ccc4c(C)cc(=O)oc4c3)o2)c1` as the molecule, how does the inhibition read?
The inhibition was 12.2% (inactive).

Which inhibition does the source give for `CC(Oc1ccc(Cl)cc1Cl)C(=O)/C=C/N(C)C` (stereo not given) here?
Its inhibition is 15.1% (inactive).

`C=CCOC(=O)C1=C(C)NC(C)=C(C(=O)OCC=C)C1c1cccs1` was tested. Which inhibition did it give?
Its inhibition is -5.1% (inactive).

How did the inhibition turn out when `N#C/C(=C(/O)Cc1cccc2ccccc12)c1nc2ccccc2s1` was run?
Its inhibition is -15.9% (inactive).

`Cc1ccc(C)c(NC(=O)C2Cc3ccccc3CN2C(=O)OCc2ccccc2)c1` (stereo not given) was tested. Which inhibition did it give?
Its inhibition is -5.4% (inactive).

For `O=C(CNC(=O)Cc1ccccc1)NCC(=O)OCC(=O)c1ccccc1Cl`, which inhibition is on record?
Its inhibition is -0.5% (inactive).

`Cc1ccc(-n2c(C)cc(/C=C(\C#N)C(=O)NCC3CCCO3)c2C)cc1` (stereo not given) was tested. Which inhibition did it give?
The inhibition was 10.8% (inactive).

With `O=C(CCCN1C(=O)c2cccc3cccc(c23)C1=O)N1CCN(Cc2ccc3c(c2)OCO3)CC1` as the molecule, how does the inhibition read?
The inhibition was 5.9% (inactive).

`O=C(CN1CCN(S(=O)(=O)c2ccc(Cl)s2)CC1)NCc1ccc(Cl)cc1` was tested. Which inhibition did it give?
The inhibition was -1.1% (inactive).

For `O=C1CCN(C(=O)Nc2ccccc2)N1`, which inhibition is on record?
The inhibition was 2.7% (inactive).

With `NC(=O)N1CCCC1C(=O)Nc1ccc(Cl)c(Cl)c1` (stereo not given) as the molecule, how does the inhibition read?
Its inhibition is 6.3% (inactive).

With `Cc1[nH]n(-c2ccccc2)c(=O)c1CCOC(=O)c1ccc(C(F)(F)F)cc1` as the molecule, how does the inhibition read?
Its inhibition is 7.1% (inactive).

For `CSCc1cc(N2CCOCC2)nc(SCc2ccc(Cl)cc2Cl)n1`, which inhibition is on record?
The inhibition was -22.1% (inactive).

For `CCCCNCc1ccc(SC)cc1`, which inhibition is on record?
The inhibition was 10.8% (inactive).

`CCc1ccc(/C=N/NC(=O)c2ccc(OC3CCCC3)cc2)s1` was tested. Which inhibition did it give?
Its inhibition is 95.6% (active).

`CON(C)S(=O)(=O)c1ccc2c(c1)NC(=O)C1CCCN21` (stereo not given) was tested. Which inhibition did it give?
Its inhibition is -14.7% (inactive).

With `N#C/C(=C/c1ccc(Cl)cc1)NC(=O)c1ccccc1` as the molecule, how does the inhibition read?
The inhibition was 3.7% (inactive).

`O=C(COC(=O)c1ccccc1NC(=O)c1ccco1)Nc1ccc2c(c1)OC(F)(F)O2` was tested. Which inhibition did it give?
The inhibition was 28.3% (inactive).

`Cc1nnsc1S(=O)(=O)Cc1ccccc1Cl` was tested. Which inhibition did it give?
Its inhibition is 4.8% (inactive).

`CCCCNC(=O)CSc1nnc(-c2ccco2)n1C` was tested. Which inhibition did it give?
Its inhibition is -1.7% (inactive).

`Cc1cc(Nc2ccccc2)nc(N)n1` was tested. Which inhibition did it give?
Its inhibition is 3% (inactive).

Which inhibition does the source give for `CC(=O)c1cccc(NC(=O)Nc2ccc(C)cc2)c1` here?
Its inhibition is 48.2% (inactive).

`CCOc1ccc(S(=O)(=O)Nc2nc3cc(OC)ccc3s2)cc1` was tested. Which inhibition did it give?
Its inhibition is -14.5% (inactive).

Which inhibition does the source give for `CCC(=O)Nc1ccc(C(=O)Nc2cc(C)on2)cc1` here?
The inhibition was -8.6% (inactive).

`O=C(CSCc1ccc([N+](=O)[O-])cc1)Nc1cccc(C(=O)Nc2ccccc2C(=O)O)c1` was tested. Which inhibition did it give?
Its inhibition is -3.9% (inactive).

Which inhibition does the source give for `Cc1ccccc1C(=O)N1CCC(C(=O)Nc2ccc(S(=O)(=O)N(C)C(C)C)cc2)CC1` here?
The inhibition was 83.8% (active).

How did the inhibition turn out when `O=C(CN1C(=O)NC2(CCCC2)C1=O)Nc1ccc(F)c(F)c1F` was run?
The inhibition was -1.5% (inactive).

For `CC(C)CNC(=S)NNC(=O)c1ccccc1OC(F)F`, which inhibition is on record?
Its inhibition is -9.6% (inactive).
